Measurements: PubChem BioAssay
Active and inactive are the calls of the source.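 Rule for the calls: active = normalized viability below 100% at a tested concentration; inactive = the rest.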

Assay: ovarian cancer cell viability with rucaparib, profiling panel, oncology-focused library, rucaparib conditional (AID 1508598)
Details: patient-derived ovarian cancer cells, CellTiter-Glo viability, 144 h, hits give low values
[1] = at 0.000305 µM, OCI-C5x cells, with rucaparib 10 µM, 100% = cells with rucaparib alone
[2] = at 0.000305 µM, OCI-C5x cells, without rucaparib
[3] = at 0.000305 µM, OCI-P5x cells, with rucaparib 20 µM, 100% = cells with rucaparib alone
[4] = at 0.000305 µM, OCI-P5x cells, without rucaparib
[5] = at 0.00122 µM, OCI-C5x cells, with rucaparib 10 µM, 100% = cells with rucaparib alone
[6] = at 0.00122 µM, OCI-C5x cells, without rucaparib
[7] = at 0.00122 µM, OCI-P5x cells, with rucaparib 20 µM, 100% = cells with rucaparib alone
[8] = at 0.00122 µM, OCI-P5x cells, without rucaparib
[9] = at 0.00488 µM, OCI-C5x cells, with rucaparib 10 µM, 100% = cells with rucaparib alone
[10] = at 0.00488 µM, OCI-C5x cells, without rucaparib
[11] = at 0.00488 µM, OCI-P5x cells, with rucaparib 20 µM, 100% = cells with rucaparib alone
[12] = at 0.00488 µM, OCI-P5x cells, without rucaparib
[13] = at 0.0195 µM, OCI-C5x cells, with rucaparib 10 µM, 100% = cells with rucaparib alone
[14] = at 0.0195 µM, OCI-C5x cells, without rucaparib
[15] = at 0.0195 µM, OCI-P5x cells, with rucaparib 20 µM, 100% = cells with rucaparib alone
[16] = at 0.0195 µM, OCI-P5x cells, without rucaparib
[17] = at 0.0781 µM, OCI-C5x cells, with rucaparib 10 µM, 100% = cells with rucaparib alone
[18] = at 0.0781 µM, OCI-C5x cells, without rucaparib
[19] = at 0.0781 µM, OCI-P5x cells, with rucaparib 20 µM, 100% = cells with rucaparib alone
[20] = at 0.0781 µM, OCI-P5x cells, without rucaparib
[21] = at 0.313 µM, OCI-C5x cells, with rucaparib 10 µM, 100% = cells with rucaparib alone
[22] = at 0.313 µM, OCI-C5x cells, without rucaparib
[23] = at 0.313 µM, OCI-P5x cells, with rucaparib 20 µM, 100% = cells with rucaparib alone
[24] = at 0.313 µM, OCI-P5x cells, without rucaparib
[25] = at 1.25 µM, OCI-C5x cells, with rucaparib 10 µM, 100% = cells with rucaparib alone
[26] = at 1.25 µM, OCI-C5x cells, without rucaparib
[27] = at 1.25 µM, OCI-P5x cells, with rucaparib 20 µM, 100% = cells with rucaparib alone
[28] = at 1.25 µM, OCI-P5x cells, without rucaparib
[29] = at 5 µM, OCI-C5x cells, with rucaparib 10 µM, 100% = cells with rucaparib alone
[30] = at 5 µM, OCI-C5x cells, without rucaparib
[31] = at 5 µM, OCI-P5x cells, with rucaparib 20 µM, 100% = cells with rucaparib alone
[32] = at 5 µM, OCI-P5x cells, without rucaparib

Measured: viability

CCC(C)(C)C(=O)O[C@@H]1C[C@@H](C)C=C2C=C[C@H](C)[C@@H](CC[C@@H]3C[C@@H](O)CC(=O)O3)[C@H]21
inactive: [1] 109% | [2] 119% | [3] 102% | [4] 113% | [5] 108% | [6] 113% | [7] 110% | [8] 115% | [9] 112% | [10] 110% | [12] 110% | [14] 112% | [16] 101%
active: [11] 96.9% | [13] 95.4% | [15] 94.2% | [17] 76.6% | [18] 70.9% | [19] 72.4% | [20] 66.6% | [21] 36% | [22] 32% | [23] 13.1% | [24] 14.5% | [25] 24.2% | [26] 27.2% | [27] 7.81% | [28] 7.43% | [29] 8.07% | [30] 7.81% | [31] 5.14% | [32] 3.59%

Cc1cc(NC(=O)c2cccc(NC(=O)/C=C/CN(C)C)c2)ccc1Nc1nccc(-c2cccnc2)n1
inactive: [1] 118% | [2] 133% | [3] 111% | [4] 110% | [5] 116% | [6] 132% | [7] 108% | [8] 113% | [9] 140% | [10] 160% | [11] 108% | [12] 107% | [13] 146% | [14] 172% | [15] 104% | [16] 106% | [17] 180% | [18] 183% | [19] 111% | [20] 109% | [21] 172% | [22] 199% | [23] 116% | [24] 112% | [25] 163% | [26] 186% | [27] 103% | [28] 116% | [29] 159% | [30] 194% | [32] 108%
active: [31] 83.9%
